# In PubChem BioAssay AID1159580 (chemical genetic matrix, 2015):
# The campaign covered roughly 5,500 compounds. About 2,000 (36%) were called active. Roughly 18% stayed inconclusive and do not appear here. This is one part of the list. Unmarked numbers belong to inactive results. Cut-off read from the data, not from the text of the source: active = normalized growth mostly below about 0.91 (no sharp cut-off); inconclusive = no clear call, values can overlap the other calls; inactive = mostly above about 0.92.
# Assay: chemical genetic growth profiling, strain panel (AID 1159580);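 note: tested at 20 µM; growth read once vehicle control cultures reached saturation at 30 °C; 1 = growth at the plate median or of vehicle wells; lower values mean less growth of the strain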
# Settings: growth OD
# [1] = S. cerevisiae deletion strains, locus YBR021W, strain FUR4, active compounds read low
# [2] = S. cerevisiae deletion strains, locus YBR229C, strain ROT2, active compounds read low
# [3] = S. cerevisiae deletion strains, locus YCL029C, strain bik1, active compounds read low
# [4] = S. cerevisiae deletion strains, locus YDL035C, strain GPR1, active compounds read low
# [5] = S. cerevisiae deletion strains, locus YDL074C, strain BRE1, active compounds read low
# [6] = S. cerevisiae deletion strains, locus YDL101C, strain DUN1, active compounds read low
# [7] = S. cerevisiae deletion strains, locus YDL185W, strain tfp1, active compounds read low
# [8] = S. cerevisiae deletion strains, locus YDL192W, strain arf1, active compounds read low
# [9] = S. cerevisiae deletion strains, locus YDR101C, strain arx1, active compounds read low
# [10] = S. cerevisiae deletion strains, locus YDR162C, strain NBP2, active compounds read low
# [11] = S. cerevisiae deletion strains, locus YDR318W, strain mcm21, active compounds read low
# [12] = S. cerevisiae deletion strains, locus YDR388W, active compounds read low
# [13] = S. cerevisiae deletion strains, locus YDR502C, strain sam2, active compounds read low
# [14] = S. cerevisiae deletion strains, locus YER110C, active compounds read low
# [15] = S. cerevisiae deletion strains, locus YER155C, strain BEM2, active compounds read low
# [16] = S. cerevisiae deletion strains, locus YER167W, strain BCK2, active compounds read low
# [17] = S. cerevisiae deletion strains, locus YGL078C, strain dbp3, active compounds read low
# [18] = S. cerevisiae deletion strains, locus YGL086W, strain mad1, active compounds read low
# [19] = S. cerevisiae deletion strains, locus YGL248W, strain PDE1, active compounds read low
# [20] = S. cerevisiae deletion strains, locus YGR135W, strain pre9, active compounds read low
# [21] = S. cerevisiae deletion strains, locus YGR252W, strain gcn5, active compounds read low
# [22] = S. cerevisiae deletion strains, locus YHR030C, strain SLT2, active compounds read low
# [23] = S. cerevisiae deletion strains, locus YHR079C, strain IRE1 (second series), active compounds read low
# [24] = S. cerevisiae deletion strains, locus YHR094C, strain hxt1, active compounds read low
# [25] = S. cerevisiae deletion strains, locus YHR129C, strain ARP1, active compounds read low
# [26] = S. cerevisiae deletion strains, locus YHR200W, strain rpn10, active compounds read low
# [27] = S. cerevisiae deletion strains, locus YIL066C, strain RNR3, active compounds read low
# [28] = S. cerevisiae deletion strains, locus YIL073C, strain SPO22, active compounds read low
# [29] = S. cerevisiae deletion strains, locus YIL125W, strain kgd1, active compounds read low
# [30] = S. cerevisiae deletion strains, locus YIR030C, strain dcg1, active compounds read low
# [31] = S. cerevisiae deletion strains, locus YJL095W, strain BCK1, active compounds read low
# [32] = S. cerevisiae deletion strains, locus YJL134W, strain LCB3, active compounds read low
# [33] = S. cerevisiae deletion strains, locus YJL168C, strain set2, active compounds read low
# [34] = S. cerevisiae deletion strains, locus YJL187C, strain SWE1 (second series), active compounds read low
# [35] = S. cerevisiae deletion strains, locus YKL009W, strain mrt4, active compounds read low
# [36] = S. cerevisiae deletion strains, locus YKL068W, active compounds read low
# [37] = S. cerevisiae deletion strains, locus YKL085W, strain MDH1 (second series), active compounds read low
# [38] = S. cerevisiae deletion strains, locus YKL085W, strain MDH1, active compounds read low
# [39] = S. cerevisiae deletion strains, locus YKR001C, strain vps1, active compounds read low
# [40] = S. cerevisiae deletion strains, locus YLR039C, strain RIC1, active compounds read low
# [41] = S. cerevisiae deletion strains, locus YLR058C, strain SHM2, active compounds read low
# [42] = S. cerevisiae deletion strains, locus YLR102C, strain apc9, active compounds read low
# [43] = S. cerevisiae deletion strains, locus YLR268W, strain sec22, active compounds read low
# [44] = S. cerevisiae deletion strains, locus YLR330W, strain CHS5, active compounds read low
# [45] = S. cerevisiae deletion strains, locus YLR371W, strain rom2, active compounds read low
# [46] = S. cerevisiae deletion strains, locus YLR418C, strain cdc73, active compounds read low
# [47] = S. cerevisiae deletion strains, locus YML016C, strain PPZ1, active compounds read low
# [48] = S. cerevisiae deletion strains, locus YML032C, strain rad52, active compounds read low
# [49] = S. cerevisiae deletion strains, locus YML124C, strain tub3, active compounds read low
# [50] = S. cerevisiae deletion strains, locus YMR078C, strain ctf18, active compounds read low
# [51] = S. cerevisiae deletion strains, locus YMR223W, strain ubp8, active compounds read low
# [52] = S. cerevisiae deletion strains, locus YMR307W, strain GAS1, active compounds read low
# [53] = S. cerevisiae deletion strains, locus YNL067W, strain RPL9B, active compounds read low
# [54] = S. cerevisiae deletion strains, locus YNL153C, strain GIM3, active compounds read low
# [55] = S. cerevisiae deletion strains, locus YNL233W, strain BNI4, active compounds read low
# [56] = S. cerevisiae deletion strains, locus YNL250W, strain rad50, active compounds read low
# [57] = S. cerevisiae deletion strains, locus YNL271C, strain bni1, active compounds read low
# [58] = S. cerevisiae deletion strains, locus YNL298W, strain CLA4, active compounds read low
# [59] = S. cerevisiae deletion strains, locus YNL307C, strain MCK1, active compounds read low
# [60] = S. cerevisiae deletion strains, locus YNR052C, strain pop2, active compounds read low
# [61] = S. cerevisiae deletion strains, locus YOL012C, strain htz1
# [62] = S. cerevisiae deletion strains, locus YOL147C, strain pex11, active compounds read low
# [63] = S. cerevisiae deletion strains, locus YOR061W, strain CKA2, active compounds read low
# [64] = S. cerevisiae deletion strains, locus YOR069W, strain VPS5, active compounds read low
# [65] = S. cerevisiae deletion strains, locus YOR136W, strain idh2, active compounds read low
# [66] = S. cerevisiae deletion strains, locus YOR144C, strain elg1, active compounds read low
# [67] = S. cerevisiae deletion strains, locus YOR184W, strain ser1, active compounds read low
# [68] = S. cerevisiae deletion strains, locus YOR316C, strain cot1, active compounds read low
# [69] = S. cerevisiae deletion strains, locus YPL241C, strain CIN2, active compounds read low
# [70] = S. cerevisiae deletion strains, locus YPR119W, strain clb2, active compounds read low
# [71] = S. cerevisiae deletion strains, locus YPR141C, strain kar3, active compounds read low
# [72] = S. cerevisiae deletion strains, locus YPR163C, strain tif3, active compounds read low
# [73] = S. cerevisiae deletion strains, locus YPR167C, strain met16, active compounds read low
# [74] = S. cerevisiae deletion strains, strain wtn01, active compounds read low
smiles,measurement,setting,value
CC(=O)O[C@H]1CC[C@]2(C)C3=CC(=O)[C@@]4(C)C(C[C@@H]5OC6(OCC(C)CC6Br)[C@@H](C)[C@@H]54)C3CC[C@H]2C1 (some centres undefined),normalized growth,"S. cerevisiae deletion strains, locus YAL013W, strain DEP1, active compounds read low",1.01
same,normalized growth,[1],0.964
same,normalized growth,[2],0.99
same,normalized growth,[3],0.994
same,normalized growth,[4],1.01
same,normalized growth,[5],1.01
same,normalized growth,[6],0.989
same,normalized growth,[7],0.988
same,normalized growth,[8],0.995
same,normalized growth,[9],1.02
same,normalized growth,[10],1.01
same,normalized growth,[11],0.997
same,normalized growth,[12],0.994
same,normalized growth,[13],0.995
same,normalized growth,[14],0.986
same,normalized growth,[15],0.987
same,normalized growth,[16],0.996
same,normalized growth,[17],0.982
same,normalized growth,[18],1.01
same,normalized growth,[19],0.995
same,normalized growth,[20],0.973
same,normalized growth,"S. cerevisiae deletion strains, locus YGR229C, strain SMI1, active compounds read low",1.03
same,normalized growth,[21],0.986
same,normalized growth,[22],0.992
same,normalized growth,[23],0.984
same,normalized growth,[24],0.973
same,normalized growth,[25],0.995
same,normalized growth,[26],0.984
same,normalized growth,[27],1
same,normalized growth,[28],1.01
same,normalized growth,[29],0.994
same,normalized growth,[30],0.996
same,normalized growth,[31],0.994
same,normalized growth,[32],0.993
same,normalized growth,[33],0.994
same,normalized growth,[34],0.981
same,normalized growth,"S. cerevisiae deletion strains, locus YJR043C, strain POL32, active compounds read low",1.02
same,normalized growth,"S. cerevisiae deletion strains, locus YJR075W, strain HOC1, active compounds read low",0.995
same,normalized growth,[35],1.01
same,normalized growth,[36],0.996
same,normalized growth,[37],1.13 [resistant] (active)
same,normalized growth,[38],1.13 [resistant] (active)
same,normalized growth,[39],0.989
same,normalized growth,[40],0.987
same,normalized growth,[41],0.995
same,normalized growth,[42],0.993
same,normalized growth,"S. cerevisiae deletion strains, locus YLR262C, strain YPT6, active compounds read low",1.04
same,normalized growth,[43],0.995
same,normalized growth,[44],0.997
same,normalized growth,[45],0.99
same,normalized growth,[46],0.991
same,normalized growth,[47],0.982
same,normalized growth,[48],0.995
same,normalized growth,[49],0.988
same,normalized growth,[50],0.993
same,normalized growth,[51],0.993
same,normalized growth,[52],0.981
same,normalized growth,[53],0.98
same,normalized growth,[54],0.993
same,normalized growth,[55],1.01
same,normalized growth,[56],0.989
same,normalized growth,[57],0.993
same,normalized growth,[58],0.99
same,normalized growth,[59],0.993
same,normalized growth,[60],0.983
same,normalized growth,[61],0.79
same,normalized growth,[62],0.997
same,normalized growth,[63],0.992
same,normalized growth,[64],0.992
same,normalized growth,[65],0.991
same,normalized growth,[66],0.989
same,normalized growth,[67],1.01
same,normalized growth,[68],0.99
same,normalized growth,[69],0.999
same,normalized growth,[70],0.991
same,normalized growth,[71],0.99
same,normalized growth,[72],0.992
same,normalized growth,[73],0.992
same,normalized growth,[74],1.01
CC(=O)O[C@H]1CC[C@]2(C)C3C(=O)[C@@H](OC(C)=O)[C@@]4(C)C(C[C@@H]5O[C@]6(CCC(C)CO6)[C@@H](C)[C@@H]54)C3CC[C@H]2C1 (some centres undefined),normalized growth,[1],1.01
same,normalized growth,[2],0.997
same,normalized growth,[3],0.996
same,normalized growth,[4],1.03
same,normalized growth,[5],1.06
same,normalized growth,[6],0.986
same,normalized growth,"S. cerevisiae deletion strains, locus YDL134C, strain PPH21, active compounds read low",0.998
same,normalized growth,[7],0.986
same,normalized growth,[8],1
same,normalized growth,[9],1.01
same,normalized growth,[10],1.02
same,normalized growth,[11],0.991
same,normalized growth,[12],0.99
same,normalized growth,[13],0.984
same,normalized growth,"S. cerevisiae deletion strains, locus YEL061C, strain CIN8, active compounds read low",0.999
same,normalized growth,[14],0.983
same,normalized growth,[15],0.984
same,normalized growth,[16],0.993
same,normalized growth,[17],0.963
same,normalized growth,[18],0.986
same,normalized growth,[19],0.985
same,normalized growth,[20],0.978
same,normalized growth,[21],1.04
same,normalized growth,[22],0.992
same,normalized growth,[23],0.99
same,normalized growth,[24],0.987
same,normalized growth,[25],0.991
same,normalized growth,[26],0.982
same,normalized growth,[27],1.01
same,normalized growth,[28],1.01
same,normalized growth,[29],0.987
same,normalized growth,[30],0.988
same,normalized growth,[31],0.996
same,normalized growth,[32],0.993
same,normalized growth,[33],0.994
same,normalized growth,[34],0.988
same,normalized growth,[35],0.994
same,normalized growth,[36],0.997
same,normalized growth,[37],0.987
same,normalized growth,[38],0.987
same,normalized growth,"S. cerevisiae deletion strains, locus YKL190W, strain CNB1, active compounds read low",0.998
same,normalized growth,[39],0.982
same,normalized growth,[40],1.05
same,normalized growth,[41],1
same,normalized growth,[42],0.985
same,normalized growth,[43],1.01
same,normalized growth,[44],0.996
same,normalized growth,[45],0.99
same,normalized growth,[46],0.977
same,normalized growth,[47],0.981
same,normalized growth,[48],1.01
same,normalized growth,[49],0.991
same,normalized growth,[50],0.992
same,normalized growth,[51],0.994
same,normalized growth,[52],1
same,normalized growth,[53],0.981
same,normalized growth,[54],0.988
same,normalized growth,[55],0.988
same,normalized growth,[56],0.968
same,normalized growth,[57],0.976
same,normalized growth,[58],0.991
same,normalized growth,[59],0.986
same,normalized growth,"S. cerevisiae deletion strains, locus YNL322C, strain KRE1, active compounds read low",0.997
same,normalized growth,[60],0.974
same,normalized growth,[61],0.895
same,normalized growth,[62],0.986
same,normalized growth,[63],1
same,normalized growth,[64],0.996
same,normalized growth,[65],0.988
same,normalized growth,[66],0.992
same,normalized growth,[67],1.01
same,normalized growth,[68],0.987
same,normalized growth,"S. cerevisiae deletion strains, locus YPL055C, strain LGE1, active compounds read low",1.02
same,normalized growth,[69],0.996
same,normalized growth,[70],0.98
same,normalized growth,[71],0.983
same,normalized growth,[72],0.991
same,normalized growth,[73],0.976
same,normalized growth,[74],1.01
same,normalized growth,"S. cerevisiae strains, strain wild type, active compounds read low",1.01
